This note sets out measurements from PubChem BioAssay AID686978 (National Center for Advancing Translational Sciences (NCATS), 2013).

The whole screen tested about 420,000 compounds, of which about 64,000 (15%) were called active. Inconclusive results (about 27%) are left out. Calls come from the whole dose curve; as a rule, active = well fitted inhibition curve with a large enough effect; inconclusive = small, poorly fitted or top-dose-only effect; inactive = flat fitted curve, though single readings scatter. A selection follows.
% is set by controls: 0 for no effect and ±100 for the full control effect; potency is the fitted concentration of half-maximal effect.

The assay is described as follows: qHTS for Inhibitors of human tyrosyl-DNA phosphodiesterase 1 (TDP1): qHTS in cells in absence of CPT. Note: nearly all actives have a fitted effect of over 55% in size. Particulars: DT40 Tdp1-/- hTDP1 cells, no CPT, ATP luminescence, 48 h; activity change, negative = growth inhibition: at 46.2 µM (top of the series). From the text:
Human tyrosyl-DNA phosphodiesterase 1 (TDP1) is a novel repair gene, and we propose to use it as a new target for anticancer drug development. TDP1 is not an essential protein, but under treatment with topoisomerase I poison (camptothecin: CPT), TDP1 works as a critical factor for cell survival. To directly identify novel TDP1 inhibitors active in a cellular environment, we have knocked-out the Tdp1 gene in chicken DT40 cells (Tdp1-/-) and generated a complemented counterpart cells that contains a stable transfection of the human TDP1 gene (Tdp1-/-;hTDP1 cells). For the primary screen, Tdp1-/-;hTDP1 cells will be exposed to small molecules in the presence or absence of CPT, and their growth kinetics will be evaluated after 48 hours by measuring ATP activity. […] The hit compounds will then be evaluated in the presence or absence of CPT using Tdp1-/- cells. […] In tertiary assays, biochemical gel-based assays will be used to assess whether the hit compounds specifically target TDP1.
To this end, we have screened this cell line against the MLSMR in two primary screens. In one screen we add CPT and in the other we screen in the absence of CPT; this AID represents the screen where CPT was absent.
NIH Chemical Genomics Center [NCGC]
NIH Molecular Libraries Probe Centers Network [MLPCN]
Assay Submitter (PI): Yves Pommier, NCI
DT40-hTDP1 cells without 20 nM Camptothecin (add 20 microL of DMSO in 1 L of cell culture medium) were dispensed at 400 cells/5microL/well in tissue culture treated 1536-well white wall/solid bottom assay plates (Greiner Bio-One North America, NC, U.S.A.) using a Multidrop Combi 8 channel dispenser (Thermo Fisher, Waltham, MA, USA). 23 nL compounds and controls were transferred using the pin tool (Kalypsys, San Diego, CA, USA) to the assay plates. The assay plates were then incubated at 37 masculineC for a minimum 48 hr. Three microL of Cell Titer Glo solution was added to the plates and incubated at RT in dark for 30 min. Luminescence was read using ViewLux (Perkin Elmer) with 1 sec exposure slow speed, high gain and 2x binning.
As for `Cc1noc(C)c1C(=O)NCCc1ccc(S(N)(=O)=O)cc1`, the “activity change, negative = growth inhibition” value is 7.32% (inactive).
As to `Fc1cccc(CSc2nnc3ccc(-c4ccncc4)nn23)c1`, the “activity change, negative = growth inhibition” value is -0.226% (inactive).
Turning to `N#C/C(=C\c1ccccc1)c1n[nH]c(Cn2cncn2)n1`, the “activity change, negative = growth inhibition” value was -7.47% (inactive).
On the same count and under the same terms, under `Cc1ccc2c(c1)N(CC(=O)N1CCCC(C)C1)C(=O)CO2` (stereo not drawn) stands -15.8% (inactive).
`Cc1onc(-c2ccccc2)c1-c1nnc(COC(=O)c2ccc(N(C)C)cc2)o1`: the Potency is 20.6 µM (active).
Regarding `Cc1ccc(C)c(OCCC(=O)OCC(=O)N2CCN(c3ccccc3)CC2)c1`, the “activity change, negative = growth inhibition” value is -20.4% (inactive).
Consider `Cc1cc(C(=O)CSc2nc(N)cc(=O)[nH]2)c(C)n1-c1cccc(F)c1`, for which the Potency is 4.61 µM (active).
Regarding `C[C@H]1Cn2cnc(C(=O)N[C@H](C)c3ccccc3)c2C(=O)N1`, the “activity change, negative = growth inhibition” value was -13.3% (inactive).
The same measure, in the same setting: in the case of `COc1ccc(CC(=O)N[C@@H]2c3cc(OC)c(OC)cc3C[C@H]2OCc2ccccc2)cc1` it was -9.63% (inactive); in that of `Nn1c(SCC(=O)NC(=O)NC2CCCC2)nnc1-c1ccccc1F`, -9.8% (inactive).
Consider `COc1ccccc1CNC(=O)CCCNS(=O)(=O)c1cccc2nsnc12`, for which the “activity change, negative = growth inhibition” value is -2.92% (inactive).
Same read-out and setting: in the case of `Cc1ccccc1-c1ccc(Nc2ccc(C(=O)N3CCOCC3)cc2)nn1` it was -17.6% (inactive); in that of `O=S(=O)(NCC1CCCO1)c1ccc2ccccc2c1` (stereo not drawn), -14.2% (inactive); in that of `COC(=O)c1cc(-c2cccs2)nc2ccccc12`, -3.83% (inactive).
As to `CC[n+]1c(C)n(-c2ccccc2)c2ccc(NC(C)=O)cc21`, the Potency is 2.59 µM (active).
As for `CCn1cc(CN2CCC(C(=O)Nc3cccc(-c4cccc(Cl)c4)c3)CC2)c(C)n1`, the Potency was 4.61 µM (active).
Turning to `C=CC[C@H](CC(=O)NCCO)C(=O)N[C@@H](COC(=O)[C@@H](CC=C)Cc1ccc(F)cc1)Cc1c[nH]c2ccccc12`, the Potency was 23.1 µM (active).
`Cc1cc(C)cc(OCC(=O)NNC(=O)CCN2C(=O)c3ccccc3C2=O)c1`: the “activity change, negative = growth inhibition” value is -13.1% (inactive).
For `CCOc1ccc(S(=O)(=O)N2CCN(C(=S)NCC3CCCO3)CC2)cc1` (stereo not drawn), the “activity change, negative = growth inhibition” value is -17.7% (inactive).
Consider `Fc1ccc(/C=N/n2c(COc3ccccc3)n[nH]c2=S)cc1`, for which the “activity change, negative = growth inhibition” value is -4.74% (inactive).
On the same count and under the same terms, in the case of `Cc1cc(/C=N/NC(N)=O)c(C)n1C1CCCCC1` it was 2.04% (inactive); in that of `Clc1ccc(Nc2ncnc3c2nnn3Cc2ccccc2)cc1`, -17.1% (inactive).
Consider `C/C(=C\C(=O)c1ccccc1)Nc1cccc(O)c1`, for which the “activity change, negative = growth inhibition” value was -19.5% (inactive).
With `O=C(CN1C(=O)CCS(=O)(=O)c2ccccc21)NCc1ccc(F)cc1`, the “activity change, negative = growth inhibition” value was -17.2% (inactive).
As for `O=C(NC1(C(F)(F)F)NC(=O)N(Cc2cccnc2)C1=O)c1ccccc1Cl` (stereo not drawn), the “activity change, negative = growth inhibition” value is -2.04% (inactive).
In the case of `O=C(N/N=C/c1ccoc1)c1ccc(Cl)cc1Cl`, the “activity change, negative = growth inhibition” value was 13.7% (inactive).
For the compound `Cc1cccc(N=C2NN=C(c3c[nH]c4ccccc34)CS2)c1`, the “activity change, negative = growth inhibition” value was -13.4% (inactive).
`O=S(=O)(NCc1ccccc1)c1ccc(S(=O)(=O)N2CCCC2)cc1`: the “activity change, negative = growth inhibition” value is -20.5% (inactive).
On to `CC(C)NC(=O)N1CC[C@@]2(CCCN(C(=O)c3cccc(F)c3)C2)C1`, for which the “activity change, negative = growth inhibition” value was -6.14% (inactive).
Same read-out and setting: under `COc1ccccc1NC(=O)C[n+]1ccccc1` stands -2.16% (inactive); under `CSCC[C@H](NC(=O)NC1CCCC1)C(=O)O`, 17.5% (inactive); under `COc1ccccc1NC(=O)c1cc(Cl)nc2ccccc12`, 4.16% (inactive).
In the case of `CSc1ncnc2sc(C)c(C)c12`, the “activity change, negative = growth inhibition” value was -11.7% (inactive).
Turning to `COc1ccc(CCn2c(=N)c(C(=O)NCc3ccco3)cc3c(=O)n4cccc(C)c4nc32)cc1`, the Potency is 11.6 µM (active).
Take `CCN(CC)c1ccc2c(Nc3ccccc3)c(C=O)c(=O)oc2c1`: the “activity change, negative = growth inhibition” value is -1.93% (inactive).
Still for that read-out and setting: under `N=c1ccn(CC(=O)NC(N)=O)c2ccccc12` stands -8.1% (inactive); under `Cc1ccc(NC(=O)NC(=O)CSc2nnc(-c3ccc(OC(F)F)cc3)n2N)c(C)c1`, 11.1% (inactive).
In the case of `c1ccc(CCn2nnnc2CN2CCN(C3CCCC3)CC2)cc1`, the “activity change, negative = growth inhibition” value was -3.23% (inactive).
The same measure, in the same setting: in the case of `C[C@H]1CN([C@@H](C)CO)C(=O)CCCn2cc(nn2)CO[C@@H]1CN(C)S(=O)(=O)c1cccs1` it was -1.39% (inactive).
On to `COc1ccc(C(=O)N2CCCC(C(=O)c3ccccc3OC)C2)cc1OC` (stereo not drawn), for which the “activity change, negative = growth inhibition” value is 15.4% (inactive).
As to `CCN(Cc1ccncc1)C(=O)[C@@H](CO)c1ccccc1`, the “activity change, negative = growth inhibition” value is 2.72% (inactive).
Regarding `O=C(COC(=O)CCc1ccc(S(=O)(=O)N2CCOCC2)cc1)Nc1cccc(Cl)c1`, the “activity change, negative = growth inhibition” value is 5.37% (inactive).
As for `COc1ccc(CNC(=O)c2cc(C(=O)C3CC3)c[nH]2)cc1`, the “activity change, negative = growth inhibition” value is -18.3% (inactive).
In the case of `O=c1[nH]c(CN2CCOCC2)nc2scc(-c3ccccc3)c12`, the “activity change, negative = growth inhibition” value was -6.06% (inactive).
On to `CC(C)c1cc(NCc2ccccn2)n2c(nc3ccccc32)c1C#N`, for which the Potency was 11.6 µM (active).
Take `COc1ccc(CNc2nc(-c3ccc(Cl)cc3)cc(C(F)(F)F)n2)cc1`: the Potency is 18.4 µM (active).
For the compound `C/C(=N/NC(=O)CC(=O)N/N=C(\C)c1ccc([N+](=O)[O-])cc1)c1ccc([N+](=O)[O-])cc1`, the “activity change, negative = growth inhibition” value is -27.2% (inactive).
For `COc1cccc(CNc2nc(NCc3cccs3)nc3ccsc23)c1`, the Potency is 10.3 µM (active).
Turning to `CCn1c(SCc2ccccc2)nc2c(c1=O)SCC2`, the “activity change, negative = growth inhibition” value is -23.3% (inactive).
Consider `S=C(Nc1ccc(Br)cc1)NC1CCN(Cc2ccccc2)CC1`, for which the Potency was 23.1 µM (active).
For `Cc1ccc(C)c(N2CCN(S(=O)(=O)c3ccc4c(c3)C(C(C)C)C(=O)N4)CC2)c1` (stereo not drawn), the Potency is 18.4 µM (active).
For `COc1ccc(C(C#N)N2N=C(C)CC2(C)C)cc1` (stereo not drawn), the “activity change, negative = growth inhibition” value was -4.56% (inactive).
Take `CN(CC(=O)NCCc1ccc(S(N)(=O)=O)cc1)CC(=O)Nc1ccc(Cl)cc1`: the “activity change, negative = growth inhibition” value is -18% (inactive).
